Calls of active or inactive are those of the source.
Key:
[1] = system: Plasmodium falciparum Sir2 (PF13_0152, Sir2A); experiment: Plasmodium falciparum Sir2A binding compounds – biochemical, small-molecule microarray, 635 nm fluorescence, primary screen (AID 1098); settings: fluorescence 635 nm, higher = more signal;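 also: score merges spot fluorescence intensity with its signal-to-noise ratio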
[2] = probe aDKK1 binding to arrayed compounds – biochemical, biotinylated probe, 635/667 nm fluorescence, primary screen (AID 1099); settings: small-molecule microarray, higher = more signal;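 also: score merges 667nm spot fluorescence with signal to noise across triplicate slides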
[3] = probe aCHRDL2 binding to arrayed compounds – biochemical, biotinylated probe, 635/667 nm fluorescence, primary screen (AID 1100); settings: small-molecule microarray, higher = more signal
[4] = change in splice reporter luminescence, either direction, cell-based, HEK293, spliceosome inhibition project, primary screen (AID 1101); settings: HEK293 splicing luciferase reporter, 24 h, higher = more signal, called active from +8 up or from −8 down;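 also: HEK293 cells carrying a splicing-competent luciferase reporter gene; test concentration not given here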
[5] = target: Fibroblast growth factor 10 (Homo sapiens) (UniProt O15520); experiment: compounds binding fibroblast growth factor 10 – biochemical, small-molecule microarray, 635 nm fluorescence, primary screen (AID 1102); settings: FGF10 binding, fluorescence 635 nm, higher = more signal
[6] = system: glycogen synthase kinase-3 (GSK3A per assay name; protocol says GSK3B); experiment: compounds binding glycogen synthase kinase-3 – biochemical, small-molecule microarray, 635 nm fluorescence, GSK3A, primary screen (AID 1103); settings: fluorescence 635 nm, higher = more signal; also: the record names both GSK3A and GSK3B
[7] = target: Epidermal growth factor receptor (Homo sapiens) (UniProt P00533); experiment: compounds binding epidermal growth factor receptor – biochemical, small-molecule microarray, 635 nm fluorescence, primary screen (AID 1104); settings: EGFR binding, higher = more signal;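 also: score merges 667 nm emission intensity with spot signal to noise over triplicate slides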
[8] = target: Follistatin-related protein 3 (Homo sapiens) (UniProt O95633); experiment: compounds binding follistatin-related protein 3 – biochemical, small-molecule microarray, 635 nm fluorescence, primary screen (AID 1105); settings: FSTL3 binding, higher = more signal;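 also: score merges emission near 667 nm and signal to noise per printed spot across three slides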
[9] = target: Dickkopf-related protein 1 (Homo sapiens) (UniProt O94907); experiment: small molecules binding DKK1 protein – biochemical, small-molecule microarray, 635 nm fluorescence scan, primary screen (AID 1106); settings: higher = more signal;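 also: score merges emission near 667 nm with signal to noise over three replicate slides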
[10] = system: Inhibin beta A chain (activin A); experiment: small molecules binding activin A – biochemical, small-molecule microarray, 635 nm fluorescence scan, primary screen (AID 1107); settings: INHBA, higher = more signal;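 also: mouse activin A protein probed at 4.33 µg/mL on printed slides; score merges bound-protein fluorescence near 667 nm with spot signal-to-noise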
[11] = system: Human papillomavirus type 1a protein E7 (residues 44-93); experiment: small molecules binding HPV E7 44-93 – biochemical, small-molecule microarray, residues 44-93, 635 nm fluorescence, primary screen (AID 1108); settings: fluorescence 635 nm, higher = more signal;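 also: E7 fragment applied at 1 µg/mL in TBST for 1 h at 4 C; score combines spot fluorescence with its signal to noise ratio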
[12] = hepatitis C replication reporter changes, two-sided – Huh7 cells, luciferase reporter, HCV replication inhibitor project, primary screen (AID 1109); settings: Huh7 HCV replicon luciferase reporter, 48 h; higher = more signal;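 also: huh7 hepatoma cells harbouring a luciferase neomycin HCV replicon reporter; luciferase luminescence as measure of HCV replicon replication; test concentration not given here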
[13] = target: Left-right determination factor 2 (Homo sapiens) (UniProt O00292); experiment: small molecules binding LEFTY2 protein – biochemical, small-molecule microarray, 635 nm fluorescence scan, primary screen (AID 1110); settings: higher = more signal
[14] = target: Calmodulin-1 (Homo sapiens) (UniProt P0DP23); experiment: small molecules binding calmodulin-1 with EGTA – biochemical, small-molecule microarray, Cy5-labelled CALM1, profiling panel (AID 1111); settings: Cy5-CALM1 binding fluorescence, higher = more signal;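 also: labelled calmodulin applied in Tris saline Tween buffer holding calcium plus EGTA and DTT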
[15] = target: Calmodulin-1 (Homo sapiens) (UniProt P0DP23); experiment: small molecules binding Ca-loaded calmodulin-1 – biochemical, small-molecule microarray, Cy5-labelled CALM1, plus calcium, artefact control for SMM control-protein annotation, profiling panel (AID 1112); settings: Cy5-CALM1 binding fluorescence, higher = more signal;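 also: score merges spot fluorescence with signal to noise from triplicate slides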
[16] = probe aWnt5a binding to arrayed compounds – biochemical, biotinylated probe, 635/667 nm fluorescence, primary screen (AID 1113); settings: small-molecule microarray, higher = more signal;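 also: score merges 667 nm fluorescence intensity with signal-to-noise per printed feature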
[17] = probe aShh binding to arrayed compounds – biochemical, biotinylated probe, 635/667 nm fluorescence, primary screen (AID 1114); settings: small-molecule microarray, higher = more signal;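 also: probe is biotin-labelled aShh protein from a stem cell growth factor screen; measures binding of labelled protein to compounds printed on the slide; score merges feature fluorescence at 667 nm with signal-to-noise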
[18] = probe aNog binding to arrayed compounds – biochemical, biotinylated probe, 635/667 nm fluorescence, primary screen (AID 1115); settings: small-molecule microarray, higher = more signal;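 also: probe is biotinylated aNog protein used at 0.15 µg/mL for 1 h at 4 C; z-score combines 667 nm fluorescence of each spot with its signal to noise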
[19] = target: Torsin-1A-interacting protein 1 (Homo sapiens) (UniProt Q5JTV8); experiment: compound microarray binding of lysate hLAP1 – cell lysate, small-molecule microarray, COS7 lysate, 635/667 nm fluorescence, primary screen (AID 1116); settings: 635 nm fluorescence, higher = more signal
[20] = target: Alpha-bungarotoxin (Bungarus multicinctus) (UniProt P60615); experiment: compounds binding labelled alpha-BTX control protein – biochemical, small-molecule microarray, Alexa647 label, 635/667 nm fluorescence, artefact control for SMM control protein annotation, profiling panel (AID 1117); settings: alpha-BTX-A647 binding fluorescence, higher = more signal
Chain of Alpha-bungarotoxin (Bungarus multicinctus) (P60615 whole entry, looked up): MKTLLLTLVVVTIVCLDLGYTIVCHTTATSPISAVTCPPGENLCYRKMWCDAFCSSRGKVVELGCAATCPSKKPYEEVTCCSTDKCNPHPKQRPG

Chain of Dickkopf-related protein 1 (Homo sapiens) (O94907 whole entry, looked up): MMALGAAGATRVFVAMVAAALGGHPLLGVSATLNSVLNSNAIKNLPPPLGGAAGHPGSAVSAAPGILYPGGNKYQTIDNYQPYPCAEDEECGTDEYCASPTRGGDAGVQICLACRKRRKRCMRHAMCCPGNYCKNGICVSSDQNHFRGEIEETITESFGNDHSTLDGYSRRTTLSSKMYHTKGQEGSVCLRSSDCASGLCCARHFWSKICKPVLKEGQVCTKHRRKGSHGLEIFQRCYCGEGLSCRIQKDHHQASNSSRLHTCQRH
Chain of Follistatin-related protein 3 (Homo sapiens) (O95633 whole entry, looked up): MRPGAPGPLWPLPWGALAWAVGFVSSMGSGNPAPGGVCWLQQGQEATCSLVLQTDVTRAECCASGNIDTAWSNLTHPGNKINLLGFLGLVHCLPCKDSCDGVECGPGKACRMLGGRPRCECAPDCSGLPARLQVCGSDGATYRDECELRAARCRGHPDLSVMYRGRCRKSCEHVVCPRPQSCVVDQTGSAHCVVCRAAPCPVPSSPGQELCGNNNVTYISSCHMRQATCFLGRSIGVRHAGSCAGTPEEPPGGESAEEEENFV
Chain of Torsin-1A-interacting protein 1 (Homo sapiens) (Q5JTV8 whole entry, looked up): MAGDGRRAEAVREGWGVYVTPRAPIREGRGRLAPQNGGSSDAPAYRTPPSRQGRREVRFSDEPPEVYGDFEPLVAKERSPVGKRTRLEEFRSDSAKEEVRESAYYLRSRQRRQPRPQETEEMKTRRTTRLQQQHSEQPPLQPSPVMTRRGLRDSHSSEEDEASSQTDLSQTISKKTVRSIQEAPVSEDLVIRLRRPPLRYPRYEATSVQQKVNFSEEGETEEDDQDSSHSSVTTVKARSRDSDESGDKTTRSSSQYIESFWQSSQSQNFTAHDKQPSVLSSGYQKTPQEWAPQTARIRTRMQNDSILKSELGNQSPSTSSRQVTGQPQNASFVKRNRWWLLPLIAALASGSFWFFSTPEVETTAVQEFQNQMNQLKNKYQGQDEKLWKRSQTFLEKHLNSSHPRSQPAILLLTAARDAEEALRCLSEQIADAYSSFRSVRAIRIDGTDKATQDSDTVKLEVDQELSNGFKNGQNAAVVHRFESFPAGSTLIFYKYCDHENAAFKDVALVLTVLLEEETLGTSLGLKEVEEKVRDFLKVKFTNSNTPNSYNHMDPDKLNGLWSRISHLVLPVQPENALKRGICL
Chain of Epidermal growth factor receptor (Homo sapiens) (P00533 whole entry, looked up): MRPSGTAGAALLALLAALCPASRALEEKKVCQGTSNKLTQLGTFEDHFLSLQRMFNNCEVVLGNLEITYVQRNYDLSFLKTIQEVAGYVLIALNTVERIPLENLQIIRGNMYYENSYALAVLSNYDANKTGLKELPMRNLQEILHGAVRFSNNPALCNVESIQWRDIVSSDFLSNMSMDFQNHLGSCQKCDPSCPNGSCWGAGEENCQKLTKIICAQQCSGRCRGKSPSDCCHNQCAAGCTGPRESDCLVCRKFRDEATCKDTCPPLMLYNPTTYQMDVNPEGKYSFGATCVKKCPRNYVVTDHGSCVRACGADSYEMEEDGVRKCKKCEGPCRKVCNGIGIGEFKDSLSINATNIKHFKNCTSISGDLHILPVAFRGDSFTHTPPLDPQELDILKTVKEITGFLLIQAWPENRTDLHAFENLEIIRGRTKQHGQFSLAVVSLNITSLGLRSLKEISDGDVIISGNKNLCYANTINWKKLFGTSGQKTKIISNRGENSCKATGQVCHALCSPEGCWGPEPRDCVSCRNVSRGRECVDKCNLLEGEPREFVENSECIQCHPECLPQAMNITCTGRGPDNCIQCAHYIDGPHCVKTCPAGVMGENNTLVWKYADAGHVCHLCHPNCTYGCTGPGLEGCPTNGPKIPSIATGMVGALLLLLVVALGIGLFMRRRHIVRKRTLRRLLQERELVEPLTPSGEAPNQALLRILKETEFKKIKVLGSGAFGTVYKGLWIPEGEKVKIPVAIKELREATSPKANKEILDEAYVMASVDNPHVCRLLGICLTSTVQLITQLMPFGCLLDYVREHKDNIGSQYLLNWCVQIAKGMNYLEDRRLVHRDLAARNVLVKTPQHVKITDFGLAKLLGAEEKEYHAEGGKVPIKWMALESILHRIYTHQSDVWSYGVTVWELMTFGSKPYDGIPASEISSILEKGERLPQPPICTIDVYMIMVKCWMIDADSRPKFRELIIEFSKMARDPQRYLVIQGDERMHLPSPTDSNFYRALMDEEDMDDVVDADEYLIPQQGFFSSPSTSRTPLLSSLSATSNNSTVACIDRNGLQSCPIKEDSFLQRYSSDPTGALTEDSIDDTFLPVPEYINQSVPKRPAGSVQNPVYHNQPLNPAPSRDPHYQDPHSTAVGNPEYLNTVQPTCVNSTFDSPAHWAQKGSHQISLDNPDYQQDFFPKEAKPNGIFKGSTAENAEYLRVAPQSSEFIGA
Chain of Fibroblast growth factor 10 (Homo sapiens) (O15520 whole entry, looked up): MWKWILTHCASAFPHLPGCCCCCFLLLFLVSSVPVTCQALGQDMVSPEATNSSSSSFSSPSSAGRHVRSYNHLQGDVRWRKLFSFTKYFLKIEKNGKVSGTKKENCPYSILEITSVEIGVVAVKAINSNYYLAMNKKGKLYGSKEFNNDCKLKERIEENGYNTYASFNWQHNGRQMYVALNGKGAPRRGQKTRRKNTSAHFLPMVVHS
Chain of Left-right determination factor 2 (Homo sapiens) (O00292 whole entry, looked up): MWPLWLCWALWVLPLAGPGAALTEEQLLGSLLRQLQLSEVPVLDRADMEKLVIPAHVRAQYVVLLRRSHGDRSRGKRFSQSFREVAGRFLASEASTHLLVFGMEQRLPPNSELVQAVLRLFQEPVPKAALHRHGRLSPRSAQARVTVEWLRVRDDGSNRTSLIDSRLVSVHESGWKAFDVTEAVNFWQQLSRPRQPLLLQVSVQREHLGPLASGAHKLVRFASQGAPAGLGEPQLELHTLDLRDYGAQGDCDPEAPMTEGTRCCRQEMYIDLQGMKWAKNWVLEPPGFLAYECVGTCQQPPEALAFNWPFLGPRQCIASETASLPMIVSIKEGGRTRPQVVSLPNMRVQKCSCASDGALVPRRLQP

Structure (SMILES)	composite z-score [1]	composite z-score [2]	composite z-score [3]	z-score [4]	composite z-score [5]	composite z-score [6]	composite z-score [7]	composite z-score [8]	composite z-score [9]	composite z-score [10]	composite z-score [11]	z-score [12]	composite z-score [13]	composite z-score [14]	composite z-score [15]	composite z-score [16]	composite z-score [17]	composite z-score [18]	composite z-score [19]	composite z-score [20]
CCOC(=O)C[C@H]1[C@H](OC(=O)c2ccc(C(=O)c3ccccc3)cc2)[C@@H](NC(=O)C2CCCCC2)c2cc(OCCCO)ccc2N1C(=O)c1ccccc1	0.348	-0.0675	-0.0333	0.062 (inactive)	0.398	0.628	0.122	0.165	0.126	0.559	1.34	-2.27	0.239	0.541	-0.0224	-0.0346	0.0483	-0.158	0.512	0.745
C=C[C@H](C)[C@@H](O)c1ccc(O)c2ccccc12	1.43	-0.302	-0.0488	-0.0352 (inactive)	-0.152	-0.61	-0.775	-0.189	0.0078	1.28	-0.899	-2	-0.187	-1.15	-0.975	-0.175	-0.221	-0.689	-0.438	0.465
CC(C)C[C@@H]1NC(=O)[C@H]2C[C@@H](C(=O)NCCCCCCNC(=O)CS)[C@@H](c3cccc(OCCO)c3)N2C1=O	1.54	0.0362	-0.139	-0.576 (inactive)	1.39	1.27	1.23	1.49	1.94	0.525	1.41	-0.117	1.45	0.83	-0.587	-0.001	-0.282	-0.152	1.95	1.17
O=C1N(CCS(=O)(=O)c2ccccc2)c2ccccc2C[C@@]12COC(c1ccc(OCCCO)cc1)=N2	1.51	0.957	1.12	-0.651 (inactive)	0.805	1.32	0.432	1.32	0.763	1.18	1.09	-1.49	0.428	0.417	0.445	0.152	0.0124	0.69	0.99	-0.103
CC(C)C[C@@H]1NC(=O)[C@H]2C[C@@H](C(=O)NCCCCCNC(=O)CS)[C@@H](c3cccc(OCCO)c3)N2C1=O	1.52	-0.0356	-0.003	0.684 (inactive)	1.03	1.32	1.08	1.36	1.44	1.25	1.38	-0.265	1.25	0.193	-0.364	-0.194	-0.358	-0.0428	0.698	0.812
Cc1ccc([C@H]2[C@H](C(=O)O)[C@H](Sc3ccccc3)[C@@H](C(C)C)N2S(=O)(=O)c2ccc(C)cc2)cc1	0.587	-0.403	0.355	0.27 (inactive)	0.95	1.22	0.151	0.905	0.168	0.417	1.41	-0.981	0.314	1.36	0.904	0.0718	-0.0709	-0.528	0.759	0.715
COC(=O)C1=CC(CCCO)=CC(C2CC2)N(Cc2sc3ccccc3c2Cl)C=C1C(=O)OC (stereo not given)	1.17	0.589	0.724	-0.8 (inactive)	1.02	0.902	0.0108	0.766	-0.0017	1.06	1.44	-2.53	0.101	1.49	0.952	0.168	0.441	0.838	1.74	1.84
CN1C=C(C(=O)OCCS(C)(=O)=O)C(C(=O)OCCS(C)(=O)=O)=CC(CCCO)=CC1C1CC1 (stereo not given)	-0.274	-0.209	-0.0925	0.788 (inactive)	0.428	-0.256	-0.14	0.0695	-0.596	-0.0932	0.117	-0.552	-0.0097	0.0991	-0.0416	-0.126	0.0434	0.257	-0.116	0.198
C=CCOC(=O)[C@@H]1[C@H]2C(=O)O[C@H](c3ccccc3)[C@H](c3ccccc3)N2[C@H](c2ccc(OCCOC(=O)[C@@H]3C[C@@H]4C(=O)NCC(=O)N4[C@@H]3c3cccc(OCCO)c3)cc2)[C@@]12C(=O)Nc1ccc(I)cc12	1.05	0.0651	-0.162	-0.798 (inactive)	1.29	1.16	1.12	1.1	0.866	0.884	1.43	-1.54	0.949	0.689	-0.0508	-0.0735	-0.043	1.07	-1.86	1.75
COc1ccc(C#Cc2ccc3c(c2)[C@]2(C(=O)N3)[C@H](c3ccc(O)cc3)N3[C@H](c4ccccc4)[C@H](c4ccccc4)OC(=O)[C@H]3[C@@H]2C(=O)NC[C@H](O)c2ccccc2)cc1	1.14	0.155	0.397	-1.02 (inactive)	0.94	0.755	0.206	0.801	0.233	0.282	1.33	-1.63	0.0197	0.199	0.689	0.164	-0.138	0.305	0.818	1.26
O=c1cccc(CCc2ccccc2)o1	0.931	-0.232	-0.44	0.722 (inactive)	0.228	0.599	-0.834	0.153	0.193	0.532	0.744	0.237	0.103	-0.408	-0.262	-0.118	0.0952	-0.0827	-0.684	1.04
COc1ccc([Si](C)(C)[C@@H]2[C@@H](CCn3cc([C@H](O)c4ccccc4)nn3)O[C@]3(C(=O)N(Cc4cccc(N5CCOC5=O)c4)c4ccccc43)[C@H]2C)cc1	-1.35	-0.231	0.658	1.7 (inactive)	-1.02	-1.01	-0.901	-0.995	-1.13	-0.495	-0.362	-2.64	-1.47	-0.13	0.78	-0.202	-0.117	-0.256	-0.0689	-0.85
COCCOC(=O)N1C(=O)[C@@]2(c3cc(C#CCNC(N)=O)ccc31)[C@H](c1ccccc1OCCO)N1[C@H](c3ccccc3)[C@H](c3ccccc3)OC(=O)[C@H]1[C@@H]2C(N)=O	0.806	0.117	0.106	-0.265 (inactive)	0.848	0.786	0.528	1.26	0.439	0.719	1.18	-0.733	0.54	0.451	0.664	0.0253	-0.229	-0.314	-0.0837	1.18
C=CCNC(=O)[C@@H]1[C@H]2C(=O)O[C@H](c3ccccc3)[C@H](c3ccccc3)N2[C@H](c2ccc(O)cc2)[C@@]12C(=O)N(C(=O)OCCOC)c1ccccc12	1.03	-0.0262	0.421	-1 (inactive)	0.796	1.02	-0.405	0.638	-0.232	-0.188	1.2	-1.43	-0.211	0.922	-0.42	-0.0478	-0.0904	0.215	1.12	2.27
C=C(CCCC)C(=O)CC[C@H](OC(=O)c1cccnc1)c1cccc(OCCO)c1	0.681	-0.298	0.165	4.13 (inactive)	0.309	-0.208	-0.502	-0.688	-0.219	1.29	0.343	-3.04	0.0112	-0.538	-0.993	-0.0107	-0.0035	-0.356	0.479	-0.0331
CN(C)CCCCCCNC(=O)[C@H]1C[C@H]2C(=O)N[C@@H](CCCCN)C(=O)N2[C@H]1c1ccc(O)cc1	2.14	2.83	1.71	0.509 (inactive)	1.29	1.48	1.6	1.65	2.15	1.45	1.48	-0.181	1.56	2.01	1.14	0.914	2.1	3.38	4.52	2.42
COCCCNC(=O)[C@@]1(c2ccc([N+](=O)[O-])cc2)CC(=O)N(CC23CC4CC(CC(C4)C2)C3)[C@@H]1c1ccc(CO)cc1	1.61	0.0245	-0.0133	0.00653 (inactive)	1.22	1.31	0.905	1.48	1.08	0.703	1.37	-2.47	1.13	-0.121	-0.548	-0.109	-0.0119	-0.761	0.422	0.572
CC(C)N1C(=O)C[C@@](C(=O)NCc2ccccc2)(c2ccc([N+](=O)[O-])cc2)[C@H]1c1ccc(CO)cc1	0.142	-0.0752	0.934	0.0798 (inactive)	0.484	0.321	-0.786	-0.17	-0.0781	0.0614	1.37	-0.0323	-0.57	-0.47	-0.602	-0.0894	-0.13	-0.498	1.99	-0.148
Cc1ccccc1C(O)C1C=CC2C(=O)N(C)C(=O)C2N1N1CCCCC1 (stereo not given)	1.29	0.837	0.906	1.28 (inactive)	0.975	1.04	0.628	0.621	0.215	1.28	1.05	-0.18	0.163	0.8	0.413	0.0403	0.254	1.72	1.65	1.04
CC(C)(C)OC(=O)CC[C@@]1(C(=O)O)N=C(c2ccc(OCCCO)cc2)O[C@@H]1c1ccccc1N=[N+]=[N-]	1.67	1.16	1.36	-0.66 (inactive)	0.991	0.357	-0.288	-0.153	-0.169	1.33	0.884	2.94	-0.486	1.64	1.07	0.0711	0.309	0.58	1.06	1.15

From PubChem BioAssay
